Shown are actives, neighbours in structure and some others; about 9.4% of the full set was active somewhere.
Pf growth 96h: inhibits malaria parasite growth, 96 h | P. falciparum luciferase reporter growth, 96 h | Potency, µM (series often up to 28.7 µM), inactives show at the highest dose activity change, negative = inhibition, hits mostly inhibitors | 6.9% of 320,000 active; also: % is scaled to controls: 0 for no effect and ±100 for the full control effect
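Readout is luminescence from an integrated firefly luciferase in P. falciparum. Red cells, 2% hematocrit and 0.05% parasitemia final, were cultured with compound through two parasite generations (96 hours) at 37 C, 5% CO2.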
SARS PLpro yeast: inhibitors of SARS-CoV papain-like protease in yeast; S. cerevisiae expressing SARS-CoV PLpro, growth rescue; Potency, µM (highest dose often 32.9 µM), for the others: at the highest dose activity, positive = growth rescue, hits mostly activators; 0.19% of 330,000 active; AID 485353; calls by dose curve; also: 0% is about no effect; nearly all actives have a fitted effect of over 55% in size
AMA1-RON2 inh: inhibitors of Plasmodium falciparum AMA1-RON2 interaction. Potency, µM (top dose mostly 58.2 µM), inactives show at the top dose activity change, negative = inhibition, usual class: inhibitors. AID 720542. 0.2% of 360,000 active. AlphaScreen AMA1-biotinylated RON2 peptide binding;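 also: 0% = vehicle wells and -100% = peptide control; nearly all actives have a fitted effect of over 45% in size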
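AMA1 (3D7) with his tag at 25 nM final met compounds first, then biotinylated RON2 peptide at 25 nM; detection used donor plus acceptor beads, 10 µg/mL apiece, read by AlphaScreen after 30 min at room temperature.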
Pf growth 48h: P. falciparum growth inhibition at 48 hours (one generation) | P. falciparum luciferase growth in erythrocytes, 48 h | 5.9% of 310,000 active | Potency, µM (series often up to 28.7 µM), without a hit: at the highest dose activity change, negative = inhibition, actives largely listed as inhibitors; also: % is scaled to controls: 0 for no effect and ±100 for the full control effect
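Luminescence readout; reporter = integrated firefly luciferase in P. falciparum. RBC culture at 2% hematocrit, 0.1% parasitemia final, 37 C/5% CO2; decreased signal taken as growth inhibition.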
Active calls of the source: *; [ ] = dose if it differs, or a comment. Unless noted, calls follow the shape of the dose curve; as a rule, active = well fitted curve in the direction sought with a large enough effect; inconclusive = small, poorly fitted or top-dose-only effect, or another doubt; inactive = no such curve, though single readings can be large; an effect the other way counts as inactive or inconclusive. Potency is read from the fitted curve at half-maximal effect.

For CCOc1ccc(N2CC(C(=O)N3CCCC3)CC2=O)cc1 (stereo not drawn) the results were Pf growth 96h 11.7µM*, SARS PLpro yeast -9.0%, AMA1-RON2 inh -3.6% and Pf growth 48h 11.9%.
For O=c1c2c3c(sc2ncn1/N=C/c1ccccc1)CCCC3 the results were Pf growth 96h -29.1%, SARS PLpro yeast -3.3%, AMA1-RON2 inh 3.3% and Pf growth 48h 111.3%.
`Cc1nc(Cc2nnc(SCC(=O)N(C)c3ccccc3)o2)cs1` gave Pf growth 96h -5.6%, AMA1-RON2 inh 25.7% and Pf growth 48h 3.5%.
`CCC(=O)NS(=O)(=O)c1cccnc1Nc1ccc(Cl)cc1` gave SARS PLpro yeast 1.7%, AMA1-RON2 inh -3.3% and Pf growth 48h 17.5%.
`O=C(NNC(=O)c1sccc1-n1cccc1)c1ccc(F)cc1` gave Pf growth 96h -45.1%[1.15 µM], SARS PLpro yeast 0.3%, AMA1-RON2 inh -3.0% and Pf growth 48h -13.2%.
Screening COc1ccc(C2C(C(=O)NCCN3CCOCC3)c3ccccc3C(=O)N2C)cc1OC (stereo not drawn) returned Pf growth 96h inconclusive, SARS PLpro yeast 5.7%, AMA1-RON2 inh 11.1% and Pf growth 48h 17.0%.
COc1ccc(CC(=O)Nc2ccc(F)c(Cl)c2)cc1S(=O)(=O)N1CCOCC1 was read as Pf growth 96h inconclusive, SARS PLpro yeast 3.6%, AMA1-RON2 inh 0.8% and Pf growth 48h 6.57µM*.
Cc1ccc(-c2[nH]c(-c3ccc(C(=O)O)cc3)nc2-c2ccccc2)cc1 was read as Pf growth 96h 10.4µM*, SARS PLpro yeast -20.6%, AMA1-RON2 inh 2.4% and Pf growth 48h -32.1%.
COC(=O)c1ccc(Oc2cc(C)nc(NCc3ccccc3)n2)cc1 was read as Pf growth 96h 10.4µM*, SARS PLpro yeast 1.0%, AMA1-RON2 inh 21.4% and Pf growth 48h inconclusive.
For COc1ccc(NC(=O)c2cc3c(s2)CCC(C)C3)cc1S(=O)(=O)N1CCOCC1 (stereo not drawn) the results were Pf growth 96h 7.38µM*, SARS PLpro yeast -6.5%, AMA1-RON2 inh -7.3% and Pf growth 48h inconclusive.
Screening CCC(C)c1ccccc1NC(=O)c1cc2cccc([N+](=O)[O-])c2[nH]1 (stereo not drawn) returned Pf growth 96h 2.94µM*, SARS PLpro yeast -12.4%, AMA1-RON2 inh -14.4% and Pf growth 48h inconclusive.
Screening Cc1cccc(NC(=O)CNC(=O)COC(=O)c2ccc(C(C)(C)C)cc2)c1C returned Pf growth 96h -19.3%, SARS PLpro yeast -10.1%, AMA1-RON2 inh 8.6%[11.6 µM] and Pf growth 48h -16.2%.
For O=C(NNC(=O)c1ccccc1Br)c1cccc(Cl)c1 the results were Pf growth 96h 129.4%, SARS PLpro yeast 0.2%, AMA1-RON2 inh 22.5% and Pf growth 48h 60.7%.
`CCOC(=O)CN1CC23C=CC(O2)C(C(=O)NC2CCCCC2)C3C1=O` (stereo not drawn) gave Pf growth 96h inconclusive, SARS PLpro yeast -1.9% and AMA1-RON2 inh 6.8%.
CCOc1c(OC(C)=O)ccc(/C=C/c2ccc3cccc(OC)c3n2)c1[N+](=O)[O-] was read as Pf growth 96h -2.8%, SARS PLpro yeast 24.8%, AMA1-RON2 inh -29.5% and Pf growth 48h 4.65µM*.
Screening Cn1c(=O)c2c(nc(NCc3ccccc3)n2CC(=O)NCc2ccccc2)n(C)c1=O returned Pf growth 96h 56.2%, SARS PLpro yeast -2.6%, AMA1-RON2 inh -0.3% and Pf growth 48h -2.4%.
Cn1c(SCCCC(=O)c2ccccc2)nnc1-c1ccncc1 was read as Pf growth 96h -1.2%, SARS PLpro yeast 1.3%, AMA1-RON2 inh -2.8% and Pf growth 48h -17.4%.
Screening CCn1c(CSc2nnc(-c3ccncc3)n2CCOC)nc2cc(C(=O)O)ccc21 returned Pf growth 96h -2.5%, SARS PLpro yeast -0.5%, AMA1-RON2 inh 20.9% and Pf growth 48h 8.8%.
COc1ccc(S(=O)(=O)Nc2cc(SCC(=O)O)c(O)c3ccccc23)cc1 was read as Pf growth 96h inconclusive, SARS PLpro yeast -10.5%, AMA1-RON2 inh inconclusive and Pf growth 48h 4.15µM*.
For COc1cc2c(cc1O)CCN[C@@]21CS[C@H]2c3c(OC(C)=O)c(C)c4c(c3C(COC1=O)N1C2C2c3c(cc(C)c(OC)c3O)CC([C@@H]1O)N2C)OCO4 (stereo partly drawn) the results were Pf growth 96h 2.13µM* and Pf growth 48h 0.0005µM*.
`CCOC(=O)Cn1c(=O)oc2cc(S(=O)(=O)Nc3cc(OCC)ccc3OCC)ccc21` gave Pf growth 96h 1.47µM*, SARS PLpro yeast -4.2%, AMA1-RON2 inh -7.9% and Pf growth 48h inconclusive.
For Cc1c(CCOC(=O)CC23CC4CC(CC(C)(C4)C2)C3)sc[n+]1CC(=O)c1ccccc1 the results were Pf growth 96h -9.7%, SARS PLpro yeast 0.3%, AMA1-RON2 inh 40.0% and Pf growth 48h inconclusive.

Screening data from PubChem BioAssay.
